We go through 19 compounds from ChEMBL document CHEMBL3433997, “St. Jude Leishmania screening dataset” (2016).

Molecules are shown by their SMILES.

Common to all, as to format: functional
Assay [1] has as its target Solute carrier family 2, facilitated glucose transporter member 1 (Homo sapiens) (UniProt P11166). Description: ST_JUDE_LEISH: Cytotoxicity at 2uM final concentration against transgenic Leishmania Mexicana promastigotes LmGLUT1 that are glucose transport deficient and complemented with the human glucose transporter GLUT1. Activity is measured by DNA content using SYBR green in vitro.

Assay [2] concerns the target Hexose transporter 1 (Plasmodium falciparum) (UniProt O97467). As to the kind of experiment: ST_JUDE_LEISH: Cytotoxicity at 2uM final concentration against transgenic Leishmania Mexicana promastigotes LmPfHT that are glucose transport deficient and complemented with the Plasmodium falciparum hexose transporter. Activity is measured by DNA content using SYBR green in vitro.

Assay [3] has as its target Glucose transporter (Leishmania mexicana) (UniProt O61059). Description: ST_JUDE_LEISH: Cytotoxicity at 2uM final concentration against transgenic Leishmania Mexicana promastigotes LmGT2 that are glucose transport deficient and complemented with the L. Mexicana glucose transporter 2. Activity is measured by DNA content using SYBR green in vitro.

Sequence of Solute carrier family 2, facilitated glucose transporter member 1 (Homo sapiens) (P11166 whole entry): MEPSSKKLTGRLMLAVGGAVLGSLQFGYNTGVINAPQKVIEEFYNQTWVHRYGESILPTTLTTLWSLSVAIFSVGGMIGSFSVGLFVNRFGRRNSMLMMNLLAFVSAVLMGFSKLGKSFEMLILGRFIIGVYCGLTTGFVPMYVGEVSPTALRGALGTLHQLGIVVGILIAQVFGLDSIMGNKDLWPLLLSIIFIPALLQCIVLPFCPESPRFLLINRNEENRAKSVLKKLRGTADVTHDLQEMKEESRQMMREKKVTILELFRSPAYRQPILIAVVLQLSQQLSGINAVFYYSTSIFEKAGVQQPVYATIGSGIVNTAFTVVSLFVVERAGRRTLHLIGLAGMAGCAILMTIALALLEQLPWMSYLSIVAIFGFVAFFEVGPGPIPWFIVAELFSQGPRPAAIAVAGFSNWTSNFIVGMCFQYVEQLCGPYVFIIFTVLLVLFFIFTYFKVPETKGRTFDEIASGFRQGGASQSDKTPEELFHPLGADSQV

In the case of `COc1c(OC)c(OC)c2ccccc2c1CNCCCCCCNCc1c(OC)c(OC)c(OC)c2ccccc12`, the inhibition in assay [1] stood at 7.56%; in assay [2] it was 7.58%; in assay [3] it was 0.02%.

Take `Cc1cc(N2CCN(CC3CCN(C)CC3)CC2)nc(Nc2ccc(Br)cc2)n1`: the inhibition was determined as 1.44% in assay [1], 2.2% in assay [2] and 1.74% in assay [3].

For the compound `c1ccc(-c2nc(Nc3nc4ccccc4[nH]3)[nH]c2-c2ccccc2)cc1`, the inhibition in assay [1] was 10.8%; in assay [2], 6.74%; in assay [3], 4.43%.

As to `Cc1nc(C)c(CC(=O)Nc2cccc(-c3cccc(-c4nc5cc(C(F)(F)F)ccc5[nH]4)c3)c2)s1`, the inhibition in assay [1] stood at 2.61%; in assay [2], 2.61%; in assay [3], 1.2%.

For `COc1cc(C(=O)NCc2nn(CCN3CCC(N4CCCC4)CC3)cc2-c2ccc(Cl)c(Cl)c2)cc(OC)c1OC`, the figures for the inhibition in assay [1], in assay [2] and in assay [3] were -2.77%, 3.08% and 3.75%, respectively.

With `O=C(Nc1ccc(I)cc1)N1CCc2sccc2C1CN1CCCCC1` (configuration not stated), the inhibition turned out to be 12.2% in assay [1], 9.79% in assay [2] and 10.5% in assay [3].

With `Fc1ccccc1C=NN=c1cc[nH]c2ccc(C(F)(F)F)cc12`, the inhibition in assay [1] was determined as 3.03%; in assay [2], 3.13%; in assay [3], 2.13%.

Turning to `O=C(Nc1cccc(C2=NCCN2)c1)Nc1cccc(C2=NCCN2)c1`, the figures for the inhibition in assay [1], in assay [2] and in assay [3] were 1.69%, 5.37% and 1.1%, respectively.

For `COc1cccc2c(Oc3ccccc3C)ccnc12`, the results for the inhibition in assay [1], in assay [2] and in assay [3] were -0.44%, -1.86% and 0.33%, respectively.

Regarding `CN(C)CCN(C)Cc1ccc(-c2ccc3c(Nc4ccc(Oc5ccccc5)cc4)ccnc3c2)o1`, the inhibition in assay [1] stood at 0.78%; in assay [2], 2.26%; in assay [3] it was 2.63%.

As for `CC(C)(CNC(=O)C1CCN(Cc2ccc(Cl)cc2)CC1)c1nc(-c2ccc(Cl)c(O)c2)c(-c2ccncc2)[nH]1`, the results for the inhibition in assay [1], in assay [2] and in assay [3] were 6.62%, 6.8% and 9.13%, respectively.

As to `O=C(Nc1ccc(-c2ccc(-c3nc4ccccc4[nH]3)s2)cc1)Nc1ccc(Cl)c(Cl)c1`, the inhibition is 9.56% in assay [1], 8.71% in assay [2] and 11.2% in assay [3].

With `Cc1ccc(F)c(NC(=O)c2c(-c3c(F)cccc3Cl)noc2C)c1`, the figures for the inhibition in assay [1], in assay [2] and in assay [3] were -0.89%, 2.09% and 1.42%, respectively.

As for `COc1c(Br)cc(Br)cc1-c1ccc(CN2C3CCCC2CCC3)[nH]1`, the figures for the inhibition in assay [1], in assay [2] and in assay [3] were 4.44%, 7.84% and 2.48%, respectively.

Turning to `O=C(NCCCCN1CCN(c2cccc3ccccc23)CC1)c1ccc(NC(=O)c2ccc(Cl)cc2)cc1`, the values for the inhibition in assay [1], in assay [2] and in assay [3] were 2.65%, 2.81% and 2.29%, respectively.

As for `COc1ccc(CCn2c(=N)c(C(=O)NCc3cccnc3)cc3c(=O)n4cccc(C)c4nc32)cc1`, the inhibition in assay [1] came out at 5.3%; in assay [2] it was 4.73%; in assay [3], 0.26%.

Take `Cc1nc(-c2ccc3c(c2)CCN(CCC2CCC(NC(=O)c4cc5cccc(Cl)c5[nH]4)CC2)CC3)no1` (configuration not stated): the inhibition was determined as 0.58% in assay [1], 7.07% in assay [2] and 6.97% in assay [3].

Turning to `O=C(Nc1cccc(CN2CCCN(Cc3ccc4c(c3)OCO4)CC2)c1)c1ccc(Cl)c(Cl)c1`, the inhibition turned out to be 6.43% in assay [1], 5.95% in assay [2] and 8.61% in assay [3].

`COc1cccc(C(=O)C2CC2CN(C)CCC(O)c2ccc(Cl)c(Cl)c2)c1` (configuration not stated): the results for the inhibition in assay [1], in assay [2] and in assay [3] were 3.35%, 3.48% and 4.04%, respectively.

For orientation: inhibition means the relative decrease from the control value, in per cent.
